# In the library only some 6.7% were active in any assay of this set; here they are far more common.
# C diff growth = C. difficile growth inhibition; Clostridium difficile clinical isolate growth, OD600, 24 h; stronger effect = lower value; AID 1259249; actives 0.25% (n = 86,000); growth activity, negative = inhibition, % at 16 µg/mL (by protocol);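 active = mean growth activity at or below -80% and every replicate also at or below -80%; inconclusive = mean at or below -80% but some replicate above -80%; inactive = mean growth activity above -80%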;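 also: 0% = DMSO wells and -100% = levofloxacin 16 µg/mL wells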
# T cruzi growth-1 = T. cruzi proliferation inhibition. T. cruzi beta-gal in NIH3T3, GalScreen luminescence, 90 h. actives 5.9% (n = 77,000). inhibition, % at 8.34 µM. AID 624255;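 active = mean inhibition above about 93%, with at least 55% of replicates each passing it, limit read from the data, passing the limit was not always enough; inconclusive = only one of those two conditions holds; inactive = neither condition holds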
# Pf Dd2 growth = blocks growth of Plasmodium falciparum Dd2 parasites | P. falciparum Dd2 growth, SYBR Green, 72 h; stronger effect = lower value | activity change, % at 10 µM | actives 2.3% (n = 94,000); in the data active = activity change below about -80%; inconclusive = no clear call, values can overlap the other calls
# T cruzi growth-2 = blocks T. cruzi growth in NIH3T3 host cells; T. cruzi beta-gal in NIH3T3, GalScreen luminescence, 90 h; AID 651739; actives 72% (n = 5,600); shares compounds with T cruzi growth-1; inhibition, % at 8.35 µM;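 active = mean replicate inhibition above about 95% and at least 55% of replicates individually reaching it, limit read from the data; inconclusive = only one of the two criteria is met; inactive = neither criterion is met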
# T cruzi growth-3 = Trypanosoma cruzi proliferation inhibition; T. cruzi beta-gal in NIH3T3, GalScreen luminescence, 90 h; actives 21% (n = 5,600); AID 651740; inhibition, % at 2.09 µM; shares compounds with T cruzi growth-1;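 active = mean inhibition above about 95%, with at least 55% of replicates also reaching it, limit read from the data; inconclusive = meets just one of the two conditions; inactive = meets neither condition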;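 also: plate controls were neutral control median for no effect and positive control median for full effect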
# 3T3 cytotox = NIH/3T3 (mouse) viability loss; shares compounds with T cruzi growth-1; NIH/3T3 viability, CellTiter-Glo ATP luminescence, 90 h; cytotoxicity (signal decrease), % at 8.35 µM; actives 14% (n = 5,600); AID 651742;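 active = mean signal decrease across replicates above about 35% based on untreated-well scatter, with enough replicates individually passing, limit read from the data; inconclusive = no rule stated though some were filed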;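 also: 0% = median of neutral control wells and 100% = median of positive control wells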
# NIH3T3 tox 2 = kills mouse NIH/3T3 fibroblasts | shares compounds with T cruzi growth-1 | inhibition, % at 24.9 µM | actives 56% (n = 5,600) | NIH/3T3 viability, CellTiter-Glo ATP luminescence, 90 h;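 active = mean loss of cell viability signal at or above a set limit, and enough replicates individually reaching it; inconclusive = meets only the mean limit or only the replicate share; inactive = meets neither condition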;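 also: 0% = median of neutral control wells and 100% = median of positive control wells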
# An asterisk follows results filed as active; ? = inconclusive; nt = no result given.
SMILES,C diff growth,T cruzi growth-1,Pf Dd2 growth,T cruzi growth-2,T cruzi growth-3,3T3 cytotox,NIH3T3 tox 2
CO[C@H]1CN(C)C(=O)c2ccc(NC(=O)c3nc4ccccc4s3)cc2OC[C@H](C)N(Cc2cccnc2)C[C@H]1C,-9.2,89.8,-49.1,nt,nt,nt,nt
CCc1cnc(N2[C@H](C#N)[C@@H](c3ccc(C4=CCCCC4)cc3)[C@@H]2CO)s1,13.2,85.9,-19.5,nt,nt,nt,nt
C[C@H](CO)N1C[C@H](C)[C@@H](CN(C)S(=O)(=O)c2ccc(F)cc2)Oc2cc(C#Cc3ccc(F)cc3)ccc2S1(=O)=O,4.8,107.4*,-48.3,100.0*,108.6*,28.4,64.6*
C[C@@H]1CN([C@@H](C)CO)S(=O)(=O)c2ccc(C#Cc3ccc(F)cc3)cc2O[C@@H]1CN(C)S(=O)(=O)c1ccc(F)cc1,13.2,113.8*,-43.7,105.6*,114.6*,26.4,43.1*
Cc1noc(C)c1S(=O)(=O)N(C)C[C@@H]1Oc2ccc(NC(=O)CCC(F)(F)F)cc2CC(=O)N([C@@H](C)CO)C[C@H]1C,-2.4,1.4,28.4,nt,nt,nt,nt
C[C@@H]1CN([C@H](C)CO)C(=O)c2cc(C#CC3CCCC3)cnc2O[C@H]1CN(C)S(=O)(=O)c1cccc(F)c1,-0.8,?,-60.1,104.5*,79.6,31.7,76.5*
CC=Cc1ccc2n(c1=O)C[C@H]1[C@H](CO)[C@@H](C(=O)N3CCc4ccccc4C3)[C@@H]2N1CCC (mixture of isomers),-0.7,102.9*,-8.4,77.4,5.7,-19.8,12.3
COc1ccc(NC(=O)Nc2ccc3c(c2)C(=O)N([C@@H](C)CO)C[C@H](C)[C@@H](CN(C)C(=O)CCC(F)(F)F)OCCCC[C@H](C)O3)cc1,-11.9,72.8,-6.6,nt,nt,nt,nt
CC(C)C#Cc1ccc2c(c1)O[C@@H](CN(C)C(=O)c1cccc(F)c1)[C@H](C)CN([C@@H](C)CO)S2(=O)=O,12.6,107.3*,-63.8,109.6*,26.7,27.1,60.1*
C[C@H]1CN([C@@H](C)CO)S(=O)(=O)c2ccc(C#CC3CC3)cc2O[C@H]1CN(C)C(=O)Nc1cc(F)ccc1F,nt,120.8*,-71.0,108.5*,83.3,16.6,11.6
C[C@H]1CN([C@@H](C)CO)C(=O)c2cc(NS(C)(=O)=O)ccc2O[C@@H]1CN(C)C(=O)Nc1ccc(F)cc1,-0.7,6.3,7.7,nt,nt,nt,nt
C[C@@H]1CN([C@@H](C)CO)S(=O)(=O)c2ccc(C#CCN(C)C)cc2O[C@H]1CN(C)Cc1ccncc1,-0.9,107.0*,-35.5,108.0*,?,27.2,45.6*
CC=Cc1ccc2n(c1=O)C[C@@H]1[C@@H](CO)[C@H](C(=O)N3CCc4ccccc4C3)[C@H]2N1CC (mixture of isomers),0.7,-71.1,nt,nt,nt,nt,nt
CN(C)CC(=O)N1[C@H](C#N)[C@@H](c2ccc(C#CC3CC3)cc2)[C@H]1CO,6.5,15.8,22.9,nt,nt,nt,nt
Cc1ccccc1S(=O)(=O)N1C[C@@H]2N[C@H](C1)C2c1ccc(-c2ccc(C(=O)N(C)C)cc2)cc1 (some centres undefined),-15.6,nt,-24.4,nt,nt,nt,nt
O=C(Cc1cccnc1)N[C@@H]1CC[C@@H](CCn2cc(-c3ccccc3F)nn2)O[C@H]1CO,-3.4,-106.9,-27.7,nt,nt,nt,nt
CO[C@H](CN(C)S(=O)(=O)c1ccc(Cl)cc1)[C@@H](C)CN([C@H](C)CO)S(=O)(=O)c1cccc(Cl)c1,nt,75.7,-12.2,nt,nt,nt,nt
C[C@H]1CN([C@@H](C)CO)C(=O)c2cccc(NC(=O)Nc3ccc(F)cc3)c2O[C@H]1CN(C)C(=O)Nc1ccc(F)cc1,11.6,68.9,-7.9,nt,nt,nt,nt
CCCNC(=O)Nc1ccc2c(c1)OC[C@H](C)N(S(C)(=O)=O)C[C@@H](C)[C@H](OC)CN(C)C2=O,1.9,nt,17.9,nt,nt,nt,nt
CCCNC(=O)C[C@H]1CC[C@@H]2[C@H](COC[C@H](O)CN2Cc2cccc(F)c2)O1,-0.4,-1.1,15.6,nt,nt,nt,nt
C[C@H]1CCCCO[C@@H](CN(C)C(=O)Nc2ccccc2)[C@@H](C)CN([C@@H](C)CO)C(=O)c2cc(NS(=O)(=O)c3ccc(Cl)cc3)ccc2O1,10.3,113.6*,-70.2,107.8*,38.7,-17.6,-37.2
CN1C[C@H]2[C@@H](c3ccccc31)[C@H](CO)N2C(=O)C1CCCCC1,-2.5,75.9,2.9,nt,nt,nt,nt
C[C@H](CO)N1C[C@H](C)[C@@H](CN(C)S(=O)(=O)c2ccc(Cl)cc2)OCCCC[C@H](C)Oc2ccc(NS(=O)(=O)c3ccc(Cl)cc3)cc2C1=O,3.8,87.0,-28.5,nt,nt,nt,nt
C[C@H](CO)N1C[C@H](C)[C@H](CN(C)C)Oc2cc(C#Cc3ccc(F)cc3)ccc2S1(=O)=O,-1.3,-168.4,-2.3,nt,nt,nt,nt
COCC(=O)N1CC2(CN(C(=O)NC(C)C)C2)c2c(n(C)c3cc(OC)ccc23)[C@H]1CO,-1.5,nt,17.3,nt,nt,nt,nt
SMILES,C diff growth,T cruzi growth-1,Pf Dd2 growth,T cruzi growth-2,T cruzi growth-3,3T3 cytotox,NIH3T3 tox 2
O=C(C[C@H]1CC[C@@H]2[C@H](COC[C@@H](O)CN2C(=O)C2CCOCC2)O1)NCc1ccncc1,-2.8,-0.2,2.8,nt,nt,nt,nt
Cc1ccc(-c2ccc3c(c2)O[C@@H](CN(C)Cc2ccccc2)[C@@H](C)CN([C@@H](C)CO)S3(=O)=O)cc1,1.5,124.0*,-59.9,95.6*,107.0*,22.3,103.7*
CC(C)NC(=O)N1CCCCN2[C@H](CO)[C@@H](c3ccc(C#C[C@H](C)O)cc3)[C@H]2C1,5.8,31.1,17.6,nt,nt,nt,nt
CN(C)C(=O)[C@H]1[C@H](CO)[C@H]2Cn3c(ccc(C4=CCCC4)c3=O)[C@@H]1N2CCC(F)(F)F,7.6,nt,-2.1,nt,nt,nt,nt
COc1ccc(S(=O)(=O)N(C)C[C@@H]2OCCCC[C@@H](C)Oc3ccc(NS(=O)(=O)c4ccccc4)cc3C(=O)N([C@H](C)CO)C[C@H]2C)cc1,-13.6,105.7*,nt,108.9*,54.5,6.8,4.5
C[C@@H]1CCCCO[C@@H](CN(C)Cc2ccc(C(F)(F)F)cc2)[C@@H](C)CN([C@H](C)CO)C(=O)c2cc(NC(=O)CCC(F)(F)F)ccc2O1,5.6,51.5,-30.8,nt,nt,nt,nt
COc1ccccc1C#Cc1ccc2c(c1)O[C@@H](CN(C)Cc1ccncc1)[C@@H](C)CN([C@@H](C)CO)S2(=O)=O,-1.0,123.0*,?,101.1*,100.6*,10.1,40.1*
C[C@@H]1CN([C@H](C)CO)S(=O)(=O)c2ccc(C#CCN(C)C)cc2O[C@H]1CN(C)Cc1cccnc1,0.7,95.7*,-28.2,100.7*,93.2,25.2,42.2*
CO[C@@H]1CC[C@H]2CCN(C)C(=O)[C@H](C)N(C)C(=O)c3cc(C#N)ccc3OC[C@@H]1O2,8.3,-4.5,nt,nt,nt,nt,nt
COc1ccccc1NC(=O)N1C[C@@H]2N[C@H](C1)C2c1ccc(-c2cccc(C(=O)N(C)C)c2)cc1 (some centres undefined),-8.0,nt,30.6,nt,nt,nt,nt
C[C@H](C(=O)N(C)C[C@H]1OCc2ccccc2-c2c(n(C)c3ccccc23)C(=O)N([C@H](C)CO)C[C@@H]1C)c1ccccc1,25.7,nt,-50.9,nt,nt,nt,nt
